Values joined by “and” are separate entries in the source; they are usually repeats but may differ in a detail not shown here. Equal values may be shown once. Records with an inconclusive call do not appear. Active and inactive are the calls of the source. Unless noted, the call rests on the fitted dose curve; in most records, active means well fitted curve in the direction sought with a large enough effect; inconclusive means small, poorly fitted or top-dose-only effect, or another doubt; inactive means no such curve, though single readings can be large or run the other way.
Experiment: qHTS Assay for Identifying Gametocytocidal Compounds (AID 743244); further: potency means the concentration at half of the fitted maximal effect;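 on max response: on the % scale 0 is the no-effect control and ±100 the full control effect; actives lower the fluorescent signal which means gametocytes are killed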
Conditions: P. falciparum 3D7 stage III-V gametocytes, alamarBlue, 72 h; max response: stronger effect = lower value
Summary of the method: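 Stage III-V P. falciparum 3D7 gametocytes, 20,000 per well, were exposed to compounds for 72 h at 37C, 5% CO2. AlamarBlue was then added for 24 h and viability was read as fluorescence at Ex 525/Em 598 nm.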

SMILES	max response	Potency
Cc1cc(=O)oc2cc(O)ccc12	14.2% (inactive)	
O=C(NC(Cc1cc(=O)[nH]c2ccccc12)C(=O)O)c1ccc(Cl)cc1 (stereo unspecified)	22.1% (inactive)	
CC(=O)NC[C@H]1CN(c2ccc(N3CCOCC3)c(F)c2)C(=O)O1	1.95% (inactive)	
CCOC(=O)c1c(C)n(C)c2ccc(O)cc12	2.91% (inactive)	
CC[C@]1(O)C[C@H]2CN(CCc3c([nH]c4ccccc34)[C@@](C(=O)OC)(c3cc4c(cc3OC)N(C=O)[C@H]3[C@@](O)(C(=O)OC)[C@H](OC(C)=O)[C@]5(CC)C=CCN6CC[C@]43[C@@H]65)C2)C1	24.7% (inactive)	
Cc1nccn1CC1CCc2c(c3ccccc3n2C)C1=O (stereo unspecified)	-12.7% (inactive) and -3.64% (inactive)	
CC(S)C(=O)NCC(=O)O (stereo unspecified)	-4.83% (inactive)	
CN(C)c1ccc(O)c2c1C[C@H]1C[C@H]3[C@H](N(C)C)C(=O)C(C(N)=O)=C(O)[C@@]3(O)C(=O)C1=C2O	-5.16% (inactive) and -5.04% (inactive)	
Cn1c(NCCN(CCO)CCCc2ccc([N+](=O)[O-])cc2)cc(=O)n(C)c1=O	4.58% (inactive)	
CC1=C(C)C(=O)C(C(CCCCCC(=O)O)c2ccccc2)=C(C)C1=O (stereo unspecified)	-7.88% (inactive)	
CCOc1cc(CC(=O)N[C@@H](CC(C)C)c2ccccc2N2CCCCC2)ccc1C(=O)O	1.56% (inactive)	
COC1=C(OC)C(=O)C(CCCCCCCCCCO)=C(C)C1=O	-5.2% (inactive)	
CN(C)C(=O)COC(=O)Cc1ccc(OC(=O)c2ccc(N=C(N)N)cc2)cc1	10.2% (inactive)	
COC(=O)C1=C(C)NC(C)=C(C(=O)OC(C)C)C1c1cccc2nonc12 (stereo unspecified)	3.5% (inactive)	
CCC(C)(Oc1ccc(C2(c3ccc(OC(C)(CC)C(=O)O)cc3)CCCCC2)cc1)C(=O)O (stereo unspecified)	16.5% (inactive)	
O=C(NCCO[N+](=O)[O-])c1cccnc1	-6.52% (inactive)	
Oc1ccc(OCc2ccccc2)cc1	3.93% (inactive)	
O=C(O)c1cccc(-c2noc(-c3ccccc3F)n2)c1	-7.05% (inactive)	
COC(=O)N[C@H](C(=O)N[C@@H](Cc1ccccc1)[C@@H](O)CN(Cc1ccc(-c2ccccn2)cc1)NC(=O)[C@@H](NC(=O)OC)C(C)(C)C)C(C)(C)C	-11.7% (inactive)	

SMILES	max response	Potency
CN(C)CCc1c[nH]c2ccc(Cn3cncn3)cc12	-0.403% (inactive)	
Cc1ccc(S(=O)(=O)NC(=O)NN2CC3CCCC3C2)cc1 (stereo unspecified)	2.23% (inactive)	
CCCCc1ccc2nc(NC(=O)OC)[nH]c2c1	5.64% (inactive)	
CCC[C@@H]1C[C@@H](C(=O)N[C@@H]([C@H]2O[C@H](SC)[C@H](O)[C@@H](O)[C@H]2O)[C@@H](C)O)N(C)C1	-9.02% (inactive)	
CC1(C)CCC(C)(C)c2cc(NC(=O)c3ccc(C(=O)O)cc3)ccc21	7.33% (inactive)	
Cc1cc(=O)c2c(O)c3c(O)cc(=O)c4c3c3c(cc(O)c1c23)C(C)(C)C=4O	-6.69% (inactive)	
O=c1oc2cc(O)ccc2s1	-6.04% (inactive)	
O=C1CCc2ccc(OCCCCN3CCN(c4cccc(Cl)c4Cl)CC3)cc2N1	0.257% (inactive)	
Nc1cc(C(Cl)=C(Cl)Cl)c(S(N)(=O)=O)cc1S(N)(=O)=O	0.487% (inactive) and -9.48% (inactive)	
Cc1nc(-c2ccc(OCC(C)C)c(C#N)c2)sc1C(=O)O	55.3% (inactive)	
Clc1ccc(C(Cn2ccnc2)OCc2ccsc2Cl)c(Cl)c1 (stereo unspecified)		6.31 µM (active)
C=C(c1ccc(C(=O)O)cc1)c1cc2c(cc1C)C(C)(C)CCC2(C)C	3.99% (inactive)	
COc1c(O)cc2c(c1O)[C@@H]1O[C@H](CO)[C@@H](O)[C@H](O)[C@H]1OC2=O	0.91% (inactive)	
CC(C)c1nc(CN(C)C(=O)N[C@H](C(=O)N[C@@H](Cc2ccccc2)C[C@H](O)[C@H](Cc2ccccc2)NC(=O)OCc2cncs2)C(C)C)cs1	-4.83% (inactive)	
Cc1ncc([N+](=O)[O-])n1CC(C)O (stereo unspecified)	9.98% (inactive)	
CN(c1nccc(=O)[nH]1)C1CCN(c2nc3ccccc3n2Cc2ccc(F)cc2)CC1	6.96% (inactive)	
Cc1ccc(C(=O)c2cc(O)c(O)c([N+](=O)[O-])c2)cc1	2.67% (inactive)	
O=C(O)c1cn(-c2ccc(F)cc2)c2cc(N3CCNCC3)c(F)cc2c1=O	2.27% (inactive)	
CCC1=C(C)CN(C(=O)NCCc2ccc(S(=O)(=O)NC(=O)NC3CCC(C)CC3)cc2)C1=O (stereo unspecified)	36.8% (inactive)	

Experiment: qHTS profiling of the MIPE4 collection as inhibitors of Plasmodium falciparum (3D7) proliferation (AID 743344; call rule not given here;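 further: scaled between DMSO vehicle wells and 0.29 µM artemisinin as full inhibition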)
Conditions: P. falciparum 3D7 in erythrocytes, SYBR Green DNA fluorescence, 72 h; at 28.5 µM (top of the series) unless noted
Summary of the method: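 Parasite DNA was quantified by SYBR Green I fluorescence (ex 485, em 535 nm) after overnight lysis in saponin/Triton buffer at room temperature. Cultures at 0.3% parasitemia and 2.5% hematocrit were first exposed to compound for 72 h at 37 C; signals were normalised to artemisinin (0.29 uM) and vehicle wells.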

SMILES	parasite growth, % of DMSO control [%]
Cc1cc(=O)oc2cc(O)ccc12	85.5
O=C(NC(Cc1cc(=O)[nH]c2ccccc12)C(=O)O)c1ccc(Cl)cc1 (stereo unspecified)	88.9
CC(=O)NC[C@H]1CN(c2ccc(N3CCOCC3)c(F)c2)C(=O)O1	65.6
CCOC(=O)c1c(C)n(C)c2ccc(O)cc12	93.9
CC[C@]1(O)C[C@H]2CN(CCc3c([nH]c4ccccc34)[C@@](C(=O)OC)(c3cc4c(cc3OC)N(C=O)[C@H]3[C@@](O)(C(=O)OC)[C@H](OC(C)=O)[C@]5(CC)C=CCN6CC[C@]43[C@@H]65)C2)C1	19.3
Cc1nccn1CC1CCc2c(c3ccccc3n2C)C1=O (stereo unspecified)	89.8
CC(S)C(=O)NCC(=O)O (stereo unspecified)	95.6
CN(C)c1ccc(O)c2c1C[C@H]1C[C@H]3[C@H](N(C)C)C(=O)C(C(N)=O)=C(O)[C@@]3(O)C(=O)C1=C2O	6.29
Cn1c(NCCN(CCO)CCCc2ccc([N+](=O)[O-])cc2)cc(=O)n(C)c1=O	5.83
CC1=C(C)C(=O)C(C(CCCCCC(=O)O)c2ccccc2)=C(C)C1=O (stereo unspecified)	50.6
CCOc1cc(CC(=O)N[C@@H](CC(C)C)c2ccccc2N2CCCCC2)ccc1C(=O)O	83.8
COC1=C(OC)C(=O)C(CCCCCCCCCCO)=C(C)C1=O	61.7
CN(C)C(=O)COC(=O)Cc1ccc(OC(=O)c2ccc(N=C(N)N)cc2)cc1	75
COC(=O)C1=C(C)NC(C)=C(C(=O)OC(C)C)C1c1cccc2nonc12 (stereo unspecified)	51.5
CCC(C)(Oc1ccc(C2(c3ccc(OC(C)(CC)C(=O)O)cc3)CCCCC2)cc1)C(=O)O (stereo unspecified)	100
O=C(NCCO[N+](=O)[O-])c1cccnc1	102
Oc1ccc(OCc2ccccc2)cc1	89.5
O=C(O)c1cccc(-c2noc(-c3ccccc3F)n2)c1	93.9
COC(=O)N[C@H](C(=O)N[C@@H](Cc1ccccc1)[C@@H](O)CN(Cc1ccc(-c2ccccn2)cc1)NC(=O)[C@@H](NC(=O)OC)C(C)(C)C)C(C)(C)C	7.5

SMILES	parasite growth, % of DMSO control [%]
CN(C)CCc1c[nH]c2ccc(Cn3cncn3)cc12	89.2
Cc1ccc(S(=O)(=O)NC(=O)NN2CC3CCCC3C2)cc1 (stereo unspecified)	14
CCCCc1ccc2nc(NC(=O)OC)[nH]c2c1	49.5
CCC[C@@H]1C[C@@H](C(=O)N[C@@H]([C@H]2O[C@H](SC)[C@H](O)[C@@H](O)[C@H]2O)[C@@H](C)O)N(C)C1	28.5
CC1(C)CCC(C)(C)c2cc(NC(=O)c3ccc(C(=O)O)cc3)ccc21	23.1
Cc1cc(=O)c2c(O)c3c(O)cc(=O)c4c3c3c(cc(O)c1c23)C(C)(C)C=4O	6.69
O=c1oc2cc(O)ccc2s1	85.1
O=C1CCc2ccc(OCCCCN3CCN(c4cccc(Cl)c4Cl)CC3)cc2N1	29.7
Nc1cc(C(Cl)=C(Cl)Cl)c(S(N)(=O)=O)cc1S(N)(=O)=O	103
Cc1nc(-c2ccc(OCC(C)C)c(C#N)c2)sc1C(=O)O	64.2
Clc1ccc(C(Cn2ccnc2)OCc2ccsc2Cl)c(Cl)c1 (stereo unspecified)	4.99
C=C(c1ccc(C(=O)O)cc1)c1cc2c(cc1C)C(C)(C)CCC2(C)C	70
COc1c(O)cc2c(c1O)[C@@H]1O[C@H](CO)[C@@H](O)[C@H](O)[C@H]1OC2=O	92.9
CC(C)c1nc(CN(C)C(=O)N[C@H](C(=O)N[C@@H](Cc2ccccc2)C[C@H](O)[C@H](Cc2ccccc2)NC(=O)OCc2cncs2)C(C)C)cs1	20.4
Cc1ncc([N+](=O)[O-])n1CC(C)O (stereo unspecified)	94.7
CN(c1nccc(=O)[nH]1)C1CCN(c2nc3ccccc3n2Cc2ccc(F)cc2)CC1	23.2
Cc1ccc(C(=O)c2cc(O)c(O)c([N+](=O)[O-])c2)cc1	82.6
O=C(O)c1cn(-c2ccc(F)cc2)c2cc(N3CCNCC3)c(F)cc2c1=O	92.9
CCC1=C(C)CN(C(=O)NCCc2ccc(S(=O)(=O)NC(=O)NC3CCC(C)CC3)cc2)C1=O (stereo unspecified)	98.4

From PubChem BioAssay (NCATS)
